Results published in PubChem BioAssay (NCI).
About 83,000 compounds went through this panel and 20% of them were active in at least one assay; those are over-represented in the sample as a whole.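 Growth was measured after 48 h exposure to one concentration of compound in 96-well plates. Values under 10 count as active.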 The source made the active and inactive calls.

system: MDA-MB-468 breast; assay: NCI-60 one-dose screen, 48 h (100 = growth as untreated, 0 = no growth, -100 = all killed); settings: 10 µM unless noted

Compound | growth
O=C(/C=C/c1cccnc1)c1ccccc1 | 99.2% (inactive)
COc1cccc(/C=C/C(=O)c2cc3c(N)c(C(=O)Nc4cccc(Cl)c4C)sc3nc2C)c1 | -7.04% (active)
C=C(C)[C@@H]1CC[C@]2(C(=O)N3CCNCC3)CC[C@]3(C)[C@H](CC[C@@H]4[C@@]5(C)C/C(=C/c6ccncc6)C(=O)C(C)(C)[C@@H]5CC[C@]43C)[C@@H]12 | 95% (inactive)
